Reference: PubChem BioAssay AID624330 (Southern Research Specialized Biocontainment Screening …, 2012)
“And” between values parts separate entries of the source, which are not always exact repeats. Identical values can stand only once. Among all 340,000 compounds or so, about 2,100 (0.62%) were called active.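 The calls were made as follows: active = first-screen hits whose inhibition reached a set limit at any dose in the follow-up dose series; inconclusive = inhibition above the set first-screen limit but never retested; inactive = the rest.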 Not all results are given here. Potency and affinity values are given separately.

The molecules below were run against Rac GTPase-activating protein 1 (Homo sapiens) (UniProt Q9H0H5) (assay: MgcRacGAP GTPase-activating activity inhibitors, confirmation, biochemical, ADP Hunter fluorescence, primary and confirmatory (AID 624330;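 also: fluorescence reports GDP produced by GAP-driven GTP hydrolysis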)). Conditions: MgcRacGAP-stimulated Rac1 GTP hydrolysis, at 30 µM, stronger effect = higher value, GST-tagged Rac1 F28L mutant substrate.
Rac GTPase-activating protein 1 (Homo sapiens), sequence (Q9H0H5 whole entry, looked up): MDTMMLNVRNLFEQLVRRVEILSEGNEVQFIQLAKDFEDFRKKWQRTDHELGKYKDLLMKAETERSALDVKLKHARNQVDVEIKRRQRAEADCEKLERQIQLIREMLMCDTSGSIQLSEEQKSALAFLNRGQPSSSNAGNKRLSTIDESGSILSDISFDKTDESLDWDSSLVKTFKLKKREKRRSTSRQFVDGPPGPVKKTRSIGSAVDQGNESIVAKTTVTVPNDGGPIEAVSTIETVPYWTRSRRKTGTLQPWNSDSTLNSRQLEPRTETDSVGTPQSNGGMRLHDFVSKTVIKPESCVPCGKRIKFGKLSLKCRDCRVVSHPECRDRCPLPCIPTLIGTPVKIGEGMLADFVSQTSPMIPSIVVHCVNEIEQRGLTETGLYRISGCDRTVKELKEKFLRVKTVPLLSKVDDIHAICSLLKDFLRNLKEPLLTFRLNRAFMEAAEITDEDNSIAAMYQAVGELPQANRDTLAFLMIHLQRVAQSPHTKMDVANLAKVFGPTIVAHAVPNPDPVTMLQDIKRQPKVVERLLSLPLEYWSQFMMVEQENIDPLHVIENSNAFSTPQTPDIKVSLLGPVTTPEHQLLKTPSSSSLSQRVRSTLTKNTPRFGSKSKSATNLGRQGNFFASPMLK

inhibition, inactive:
CN(Cc1cnccn1)C(=O)C1CCC(=O)N(CCc2ccc(Cl)cc2)C1 (centres undefined) 8.49%
COc1ccc(CCNC(=O)N2CCOCC2)cc1 14.2%
COC(=O)c1ccc(OCC(O)CN2CCOCC2)cc1 (centres undefined) -9.81%
CN1CCN(NC(=O)NC2CCCCC2)CC1 2.74%
COc1cc(NC(=O)c2cccs2)ccc1NC(=O)Cc1ccccc1 4.97%
N#Cc1cccc(NC(=O)CNc2cccc(S(=O)(=O)N3CCCC3)c2)c1 -1.55%
O=C(Nc1cccc(S(=O)(=O)N2CCOCC2)c1)c1c2c(nc3ccccc13)CCC2 11.9%
COC(c1ccccc1)c1nnc(CCC(=O)NCc2ccc3ncccc3c2)o1 (centres undefined) 9.84%
CCCN1CNC(=S)N(c2ccc(C)cc2C)C1 16.6%
CC(C)N(Cc1cc2ccccc2[nH]c1=O)C(=O)C(C)(C)C -1.34%
CCc1c(C)nc(N)nc1Cl -2.74%
CCOC(=O)C(Sc1cc(C)nc(N)n1)C(C)=O (centres undefined) 0.9%
COc1cc2c(cc1OC)C(C)=NCC2 5.87%
COc1cc2c(cc1OC)C(c1ccccc1)=NCC2 3.03%
Cc1cc(OCC(=O)OCC(=O)Nc2cc(S(=O)(=O)N3CCOCC3)ccc2Cl)ccc1Cl 2.85%
CCOC(=O)CN1C(=N)N(c2nc(NC(C)C)nc(NC(C)C)n2)CC1=O 7%
CCOC(=O)Cc1csc(NC(=O)CSc2nnnn2-c2ccc(CC)cc2)n1 8.91%
Cc1ccc(NC(=O)CCNC(=O)Nc2ccccc2)cc1S(=O)(=O)N(C)C 2.28%
Cc1ccc(NC(=O)CCNC(=O)c2ccccc2Cl)cc1S(=O)(=O)N(C)C 2.79%
CN1C(=O)N(C)c2cccc3cccc1c23 6.07%
CCN1/C(=N\N)c2cccc3cccc1c23 13.1%
Cc1oc(-c2cccc(F)c2)nc1CN1CCCN(C(=O)c2ccco2)CC1 9.79%
CCCCn1c(N)c(N(Cc2ccccc2OC)C(=O)C(C)Oc2ccc(Cl)cc2)c(=O)[nH]c1=O (centres undefined) 3.24%
Cc1ccc(S(=O)(=O)N(C)Cc2ccc(C(=O)NN=C(CC(C)C)CC(C)C)cc2)cc1 7.07%
CCn1cnc2c(Nc3cccc(Cl)c3)nc(C#N)nc21 12.9%
O=C(NCc1ccco1)c1ccccc1 4.89%
O=C(NCC1CCCO1)c1ccccc1 (centres undefined) -0.11%
O=C(NCc1ccco1)c1cc2sccc2n1Cc1ccccc1 12.8%
O=C(Cn1c(C(=O)NCCCN2CCOCC2)cc2sccc21)c1ccccc1 29.1%
CN1CCc2c(n(CC(O)CNCc3ccccc3)c3ccccc23)C1=O (centres undefined) 8.39%
COc1cc(C(F)(F)F)c(C(=O)N(C)Cc2ccc(Cl)c(Cl)c2)cn1 5.07%
O=C(CN1C(=O)c2ccccc2S1(=O)=O)Nc1ccc(S(=O)(=O)N2CCCC2)cc1 -4.76%
O=S(=O)(c1ccc(Cl)cc1)N1CCCCCC1 4.19%
CN1CCN(S(=O)(=O)c2ccc(Cl)cc2)CC1 4.29% and 1.92%
Cc1ccc(S(=O)(=O)NCCc2ccccc2)cc1 8.77%
Cc1ccc(S(=O)(=O)N2CCC(C(=O)N3CCCC(C(F)(F)F)C3)CC2)cc1C (centres undefined) 5.5%
CCOC(=O)C1=C(C)N(C)C(=O)NC1c1cc2c(cc1[N+](=O)[O-])OCO2 (centres undefined) 11.2%
CCOC(=O)C1=C(C)NC(=O)CC1c1cc2c(cc1Br)OCO2 (centres undefined) 14.8%
COc1ccc(CC(Cc2ccc(OC)c(OC)c2)NC=O)cc1OC 8.2%
O=C(Nc1ccccc1C(=O)Nc1ccccc1)c1ccco1 3.51%
CCOc1ccc(N2C(=O)C3C(c4ccccc4F)NN(C(=O)c4ccc(C)cc4)C3C2=O)cc1 (centres undefined) -3.94%
CC(=O)C1C(c2ccc([N+](=O)[O-])cc2)c2c(noc2C)CC1(C)O (centres undefined) -3.68%
CC(C)(C)OC(=O)n1cc(/C=N/NC(=O)c2ccco2)c2ccccc21 6.56%
O=C(O)CCCN1C(=O)/C(=C/c2ccc(-c3nc4ccccc4s3)o2)SC1=S 11.9%
O=C(O)CCCN1C(=O)/C(=C\c2ccc(-c3nc4ccccc4s3)o2)SC1=S 10.4%
COc1ccc(NC(=O)CNC(c2ccccc2)c2ccccc2)cc1Cl 5.6%
Cc1cccc(NC(=O)Cn2c(=O)oc3cc(S(=O)(=O)N4CCCC4)ccc32)n1 9.63%
CN(C)S(=O)(=O)Oc1ccc(Cl)cc1C(=O)Nc1ccc(F)cc1F 0.65%
Cc1ccc(F)cc1N=Cc1c(O)c2ccccc2oc1=O 7.61%
Cc1ccc(N=Cc2c(O)c3ccccc3oc2=O)c(C)c1 5.4%
COc1ccccc1NC(=O)C(=O)N1N=C(C(C)C)CC1(O)C(F)(F)F (centres undefined) -2.51%
O=C(NCc1cccc(C(F)(F)F)c1)C1CC(c2ccc(C(F)(F)F)cc2)=NO1 (centres undefined) 7.21%
Cc1ccc(Nc2cc(C)nc3ncnn23)c(C)c1 7.05%
Cc1ccc(C)c(N2CCN(CCCc3ccccc3)CC2)c1 -8.46%
Cc1ccc(NC2=C/C(=N/S(=O)(=O)c3cccs3)c3ccccc3C2=O)cc1 12.6%
Cc1ccc(NC2=C(Cl)C(=O)c3ccccc3C2=O)cc1 5.85%
CCNC1=C(Cl)C(=O)c2ccccc2C1=O 9.6%
O=C(O)c1ccc(NC2=C/C(=N/S(=O)(=O)c3ccccc3)c3ccccc3C2=O)cc1 11.5%
O=C1C(Cl)=C(NCCCO)C(=O)c2ccccc21 7.29%
CCN(CC)c1ccc(NC2=C(Cl)C(=O)c3ccccc3C2=O)cc1 28.6%
CCc1ccc(S(=O)(=O)/N=C2\C=C(Nc3ccc(O)cc3)C(=O)c3ccccc32)cc1 10.1%
O=C1C(Nc2ccccc2)=C/C(=N/S(=O)(=O)c2cccs2)c2ccccc21 13.2%
CC(C)CN1CCC(=O)N([C@H](COc2ccccc2)c2ccccc2)CC1 12.8%
O=C(CN1C2CCCC1CC(NC(=O)c1ccco1)C2)Nc1ccccc1 (centres undefined) 9.34%
CN(CC(=O)Nc1cccc(F)c1)CC(=O)N(C)c1c(N)n(Cc2ccccc2)c(=O)[nH]c1=O 7.85%
CC(C)c1ccc(NC(=O)COC(=O)c2c[nH]c(=O)[nH]c2=O)cc1 6.27%
Cc1ccc(C(=O)Nc2ncccc2O)cc1S(=O)(=O)N1CCCCC1 -2.55%
Cc1csc(=O)n1CC(=O)OCC(=O)NCc1ccc(Cl)cc1Cl 8.92%
O=C(Nc1ccc(Cl)cc1)C(c1ccccc1)N1CCOCC1 (centres undefined) 1.96%
COC1=C(Nc2ccc(C)cc2)C(=O)c2ccccc2C1=O 6.66%
COC1=C(Nc2ccccc2)C(=O)c2ccccc2C1=O 11.3%
Nc1nc(COc2ccc(Cl)cc2)cs1 5.42%
O=C(Nc1ccc2c(c1)OCCO2)C1CC(O)CN1C(=O)Nc1ccccc1 (centres undefined) 5.39%
Cc1cc(C(=O)NNC(=O)/C=C/c2ccc(F)cc2)c(C)o1 0.14%
Cc1cc(C(=O)NNC(=O)/C=C/c2ccccc2Cl)c(C)o1 6.81%
COc1cccc(-c2cc(C(=O)Nc3cccnc3)no2)c1 3.22%
Cc1c(Cl)cccc1NC(=S)NCc1cccs1 5.46%
COCC(=O)NC1CCN(S(=O)(=O)c2ccc(C(=O)O)cc2)CC1 3.4%
COc1cc2cnc(-c3ccccc3)c(C(=O)c3ccc(F)cc3)c2cc1OC 6.22%
Nc1nn2c(-c3ccccc3)cc(=O)[nH]c2c1N=Nc1ccc(Br)cc1 4.26%
Cc1ccc(N=Nc2c(N)nn3c(C)cc(C)nc23)cc1 7.06%
Cc1cc(C)n2nc(N)c(N=Nc3ccccc3)c2n1 13.3%
Cc1cc(C)n2nc(N)c(N=Nc3ccc(Cl)cc3)c2n1 8.06%
COc1ccc(C(=O)NNC(=O)CSc2ccccc2)cc1 0.63%
Cc1ccc(N(CC(=O)N2CCN(C3CCCCC3)CC2)S(=O)(=O)c2cccnc2)cc1 -4.65%
N#CC(C#N)=C1C(=O)N(CCN2CCCCC2)c2ccccc21 -11.4%
O=C(CSc1nc(NS(=O)(=O)c2ccccc2)cc(=O)[nH]1)Nc1ccc(Cl)cc1 -0.7%
NS(=O)(=O)c1ccc(NC(=S)N2CCC(Cc3ccccc3)CC2)cc1 18.2%
NS(=O)(=O)c1ccc(CCNC(=O)CN2CCC(Cc3ccccc3)CC2)cc1 6.03%
Cc1ccc(OCC(=O)NNC(=O)C2CC(=O)N(c3ccc4c(c3)OCCO4)C2)cc1 (centres undefined) 6.61%
O=C(CCc1nnc(CCCCc2ccccc2)o1)NCc1cc(F)ccc1F 9.91%
Cn1c(CCC(=O)OCC(=O)Nc2ccc(Oc3ccccc3)cc2)nc(=O)c2ccccc21 2.65%
CC(C)Cc1n[nH]c(=O)[nH]1 4.75%
COc1ccc(C=C2SC(=O)NC2=O)cc1OC 6.99%
COc1ccc(C=C2NC(=O)NC2=O)cc1O 10.9%
CCN(CC)c1ccc(/C=C2\NC(=O)NC2=O)cc1 30.9%
O=C1NC(=O)/C(=C/c2cccc(O)c2)N1 5.03%
O=C1NC(=O)C(=Cc2ccccc2)N1 -1.98%
COc1cc(/C=C2\SC(=N)N(c3ccc(F)cc3)C2=O)ccc1O 20.9%
